Consider three sequences from publication PMC7862700, “An all-to-all approach to the identification of sequence-specific readers for epigenetic DNA modifications on cytosine”.

Holding throughout (assay): DAPPL (digital affinity profiling via proximity ligation, sequencing); 10 mM Tris-HCl pH 7.5, 50 mM NaCl, 1 mM DTT, 4% glycerol, room temperature, 30 min; GST-TFs on glutathione beads, 16-mer random dsDNA library, 0.1% formaldehyde crosslink after washing; high values mean tight binding
Holding throughout (details): protein: recombinant; tags: N-terminal GST; dsDNA, one strand shown

The target of one assay is T1, SPIC (Homo sapiens, UniProt Q8N5J4 1-248).
T1 sequence: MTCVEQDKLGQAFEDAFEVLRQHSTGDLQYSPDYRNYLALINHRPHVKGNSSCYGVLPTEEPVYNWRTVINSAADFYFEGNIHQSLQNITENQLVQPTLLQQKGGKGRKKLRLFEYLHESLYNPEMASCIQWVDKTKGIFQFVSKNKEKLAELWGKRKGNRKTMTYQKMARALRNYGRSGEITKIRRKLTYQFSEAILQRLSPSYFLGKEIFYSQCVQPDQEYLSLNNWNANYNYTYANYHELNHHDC
The essentials:
(§1)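 Binding signal is defined as a hexamer's read frequency for one factor over its frequency for the tag-only sample. To obtain reads, GST-fused human transcription factors were expressed in yeast, captured on glutathione beads, barcoded with DNA and pooled with that sample. Pools met 200 nmole of a 16-mer random double-stranded DNA library in Tris/NaCl/DTT/glycerol buffer for 30 min at room temperature before washing, 0.1% formaldehyde crosslinking, proximity ligation (BsaI/T4 ligase, 1 h, 37 °C), PCR and Illumina NextSeq500 sequencing.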

Another assay has as its target ELF4 (Homo sapiens, UniProt Q99607 1-663). In outline:
as §1

The target in the next assay is T2, ERF (Homo sapiens, UniProt P50548 1-548).
T2 sequence: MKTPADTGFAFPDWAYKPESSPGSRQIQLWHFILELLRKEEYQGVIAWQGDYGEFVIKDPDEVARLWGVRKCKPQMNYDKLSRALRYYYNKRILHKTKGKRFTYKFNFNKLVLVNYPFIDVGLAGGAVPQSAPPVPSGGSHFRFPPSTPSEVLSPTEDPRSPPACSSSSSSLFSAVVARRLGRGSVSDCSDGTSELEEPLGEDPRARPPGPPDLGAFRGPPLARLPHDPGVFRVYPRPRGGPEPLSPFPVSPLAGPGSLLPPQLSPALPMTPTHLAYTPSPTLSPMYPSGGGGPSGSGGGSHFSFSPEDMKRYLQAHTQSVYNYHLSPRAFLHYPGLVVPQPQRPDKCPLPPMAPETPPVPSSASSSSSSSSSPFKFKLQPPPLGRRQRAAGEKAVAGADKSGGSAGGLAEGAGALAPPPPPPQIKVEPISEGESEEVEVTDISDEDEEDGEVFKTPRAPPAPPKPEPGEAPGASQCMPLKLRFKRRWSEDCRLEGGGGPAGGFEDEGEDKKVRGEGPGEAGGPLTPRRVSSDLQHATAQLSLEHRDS
In outline:
as §1

The target of a further assay is T3, ELK1 (Homo sapiens, UniProt P19419 1-428).
T3 sequence: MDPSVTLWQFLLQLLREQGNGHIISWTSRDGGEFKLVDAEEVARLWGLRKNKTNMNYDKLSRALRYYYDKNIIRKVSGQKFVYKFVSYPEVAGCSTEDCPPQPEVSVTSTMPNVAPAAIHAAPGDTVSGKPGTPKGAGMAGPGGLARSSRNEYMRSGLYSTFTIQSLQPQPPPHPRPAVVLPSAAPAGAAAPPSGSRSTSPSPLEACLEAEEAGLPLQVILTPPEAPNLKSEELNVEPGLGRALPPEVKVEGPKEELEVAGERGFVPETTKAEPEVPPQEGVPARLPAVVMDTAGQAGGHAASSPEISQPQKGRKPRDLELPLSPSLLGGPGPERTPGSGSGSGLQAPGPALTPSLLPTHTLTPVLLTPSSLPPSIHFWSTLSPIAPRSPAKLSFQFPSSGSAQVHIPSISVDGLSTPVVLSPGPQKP
The essentials:
as §1

The target in a further assay is T4, GABPA (Homo sapiens, UniProt Q06546 1-454).
T4 sequence: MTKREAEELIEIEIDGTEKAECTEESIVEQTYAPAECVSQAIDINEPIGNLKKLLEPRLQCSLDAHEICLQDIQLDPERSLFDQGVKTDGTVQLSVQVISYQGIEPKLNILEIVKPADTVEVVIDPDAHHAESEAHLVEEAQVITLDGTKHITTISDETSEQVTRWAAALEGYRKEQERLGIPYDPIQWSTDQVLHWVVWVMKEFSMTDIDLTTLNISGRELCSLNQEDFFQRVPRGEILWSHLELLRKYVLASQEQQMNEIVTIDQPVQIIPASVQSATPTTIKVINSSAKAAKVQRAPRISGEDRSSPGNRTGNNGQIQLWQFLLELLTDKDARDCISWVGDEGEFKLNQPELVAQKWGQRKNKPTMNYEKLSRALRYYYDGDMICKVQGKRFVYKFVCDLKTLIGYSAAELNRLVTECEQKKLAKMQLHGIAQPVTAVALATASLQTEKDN
In outline:
as §1

The next assay has as its target SPI1 (Homo sapiens, UniProt P17947 1-270). The essentials: as §1
The next assay addresses T5, ELK3 (Homo sapiens, UniProt P41970 1-407).
T5 sequence: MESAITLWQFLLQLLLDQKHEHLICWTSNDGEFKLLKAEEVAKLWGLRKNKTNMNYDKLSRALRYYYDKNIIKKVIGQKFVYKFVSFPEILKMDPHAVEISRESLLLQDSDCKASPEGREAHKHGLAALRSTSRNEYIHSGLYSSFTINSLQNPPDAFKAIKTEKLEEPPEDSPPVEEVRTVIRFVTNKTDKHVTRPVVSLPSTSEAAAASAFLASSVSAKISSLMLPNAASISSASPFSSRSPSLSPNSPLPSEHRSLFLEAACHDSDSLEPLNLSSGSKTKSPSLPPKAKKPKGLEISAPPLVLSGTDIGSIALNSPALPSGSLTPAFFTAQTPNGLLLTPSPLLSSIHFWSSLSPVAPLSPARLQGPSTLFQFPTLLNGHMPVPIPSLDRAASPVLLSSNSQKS
The essentials: as §1

The target of the next assay is T6, ETV2 (Homo sapiens, UniProt O00321 1-342).
T6 sequence: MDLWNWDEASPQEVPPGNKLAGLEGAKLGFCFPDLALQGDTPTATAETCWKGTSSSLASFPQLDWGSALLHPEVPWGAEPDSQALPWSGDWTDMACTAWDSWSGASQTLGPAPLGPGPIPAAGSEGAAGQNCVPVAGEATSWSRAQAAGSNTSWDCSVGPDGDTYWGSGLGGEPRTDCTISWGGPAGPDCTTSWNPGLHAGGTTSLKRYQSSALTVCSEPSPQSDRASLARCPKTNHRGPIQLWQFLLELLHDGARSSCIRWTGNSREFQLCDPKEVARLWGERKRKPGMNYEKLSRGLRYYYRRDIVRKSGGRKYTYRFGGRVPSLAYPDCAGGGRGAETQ
The essentials: as §1

In a further assay the target is ETV1 (Homo sapiens, UniProt P50549 1-477). The essentials: as §1
For a further assay, the target named is T7, ETS2 (Homo sapiens, UniProt P15036 1-469).
T7 sequence: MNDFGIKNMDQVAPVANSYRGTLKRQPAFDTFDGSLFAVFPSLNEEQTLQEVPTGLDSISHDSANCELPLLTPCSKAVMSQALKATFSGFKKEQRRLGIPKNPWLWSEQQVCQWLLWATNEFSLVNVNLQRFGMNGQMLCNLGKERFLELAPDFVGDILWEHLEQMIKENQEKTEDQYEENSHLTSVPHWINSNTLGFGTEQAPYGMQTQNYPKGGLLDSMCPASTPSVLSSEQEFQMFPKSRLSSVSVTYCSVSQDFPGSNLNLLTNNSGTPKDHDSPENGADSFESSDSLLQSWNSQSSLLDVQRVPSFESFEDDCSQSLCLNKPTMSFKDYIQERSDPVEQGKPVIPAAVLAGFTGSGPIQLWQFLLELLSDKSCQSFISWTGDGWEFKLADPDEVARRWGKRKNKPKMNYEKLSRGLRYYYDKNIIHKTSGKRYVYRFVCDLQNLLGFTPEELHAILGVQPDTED
The essentials:
as §1

For another assay, the target named is T8, ETV7 (Homo sapiens, UniProt Q9Y603 1-341).
T8 sequence: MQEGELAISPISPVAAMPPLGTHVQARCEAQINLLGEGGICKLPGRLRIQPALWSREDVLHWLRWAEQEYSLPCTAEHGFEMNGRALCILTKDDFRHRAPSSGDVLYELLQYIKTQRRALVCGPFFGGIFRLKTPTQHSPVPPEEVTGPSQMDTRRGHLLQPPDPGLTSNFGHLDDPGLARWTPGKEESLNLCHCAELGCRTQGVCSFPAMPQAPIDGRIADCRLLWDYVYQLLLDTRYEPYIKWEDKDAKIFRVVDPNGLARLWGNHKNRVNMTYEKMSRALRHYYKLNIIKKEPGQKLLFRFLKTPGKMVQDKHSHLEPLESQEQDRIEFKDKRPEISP
The essentials:
as §1

The next assay concerns the target T9, ELF5 (Homo sapiens, UniProt Q9UKW6-2 1-255).
T9 sequence: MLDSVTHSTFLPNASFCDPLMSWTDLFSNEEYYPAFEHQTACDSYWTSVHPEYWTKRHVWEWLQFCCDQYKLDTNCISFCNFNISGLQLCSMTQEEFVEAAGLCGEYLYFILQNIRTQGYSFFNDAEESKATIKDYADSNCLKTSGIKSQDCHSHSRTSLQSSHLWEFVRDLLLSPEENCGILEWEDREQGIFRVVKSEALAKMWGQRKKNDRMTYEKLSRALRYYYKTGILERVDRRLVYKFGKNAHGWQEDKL
The essentials:
as §1

The target of another assay is T10, ETV3 (Homo sapiens, UniProt P41162-2 1-143).
T10 sequence: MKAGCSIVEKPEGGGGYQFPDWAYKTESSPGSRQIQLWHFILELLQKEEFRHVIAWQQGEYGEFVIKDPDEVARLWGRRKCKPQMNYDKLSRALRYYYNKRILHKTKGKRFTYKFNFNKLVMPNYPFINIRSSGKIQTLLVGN
In outline: as §1

ELF4, sequence (Q99607 whole entry): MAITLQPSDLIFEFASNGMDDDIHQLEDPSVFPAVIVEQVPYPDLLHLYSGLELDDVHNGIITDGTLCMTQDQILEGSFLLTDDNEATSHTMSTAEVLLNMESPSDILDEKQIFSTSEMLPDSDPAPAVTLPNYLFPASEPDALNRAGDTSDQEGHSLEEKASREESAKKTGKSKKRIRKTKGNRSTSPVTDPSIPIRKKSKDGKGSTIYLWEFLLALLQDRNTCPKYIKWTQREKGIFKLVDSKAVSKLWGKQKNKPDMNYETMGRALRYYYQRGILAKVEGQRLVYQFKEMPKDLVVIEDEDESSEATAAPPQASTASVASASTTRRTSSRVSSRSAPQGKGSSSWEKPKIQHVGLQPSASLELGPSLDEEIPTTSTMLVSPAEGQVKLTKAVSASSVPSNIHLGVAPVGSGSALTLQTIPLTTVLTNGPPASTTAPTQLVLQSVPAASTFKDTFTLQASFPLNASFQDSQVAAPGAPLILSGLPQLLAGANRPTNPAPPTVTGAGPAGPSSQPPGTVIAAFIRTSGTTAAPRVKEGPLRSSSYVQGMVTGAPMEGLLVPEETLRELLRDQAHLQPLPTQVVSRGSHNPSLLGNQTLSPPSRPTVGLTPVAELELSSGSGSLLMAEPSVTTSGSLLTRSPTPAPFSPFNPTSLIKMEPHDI
ETV1, sequence (P50549 whole entry): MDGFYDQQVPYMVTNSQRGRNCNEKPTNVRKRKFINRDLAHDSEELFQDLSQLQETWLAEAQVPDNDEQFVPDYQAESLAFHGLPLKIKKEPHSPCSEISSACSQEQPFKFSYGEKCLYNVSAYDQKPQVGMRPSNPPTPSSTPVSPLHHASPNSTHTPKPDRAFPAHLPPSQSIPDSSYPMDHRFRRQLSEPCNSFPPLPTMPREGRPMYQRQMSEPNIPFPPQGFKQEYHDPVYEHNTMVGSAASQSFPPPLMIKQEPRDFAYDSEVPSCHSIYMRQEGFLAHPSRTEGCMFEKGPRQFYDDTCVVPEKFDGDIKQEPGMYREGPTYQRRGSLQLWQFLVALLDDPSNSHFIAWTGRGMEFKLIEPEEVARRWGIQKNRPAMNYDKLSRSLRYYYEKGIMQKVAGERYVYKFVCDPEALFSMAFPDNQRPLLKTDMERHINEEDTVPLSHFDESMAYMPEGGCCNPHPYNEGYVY

On to ATTGTG, for which the binding signal was 1.07 fold enrichment (6-mer frequency, TF over GST control) with SPIC; 1 fold enrichment (6-mer frequency, TF over GST control) in the assay with ELF4; 1.06 fold enrichment (6-mer frequency, TF over GST control) with ERF.

With ACCTGT, the binding signal was 1.05 fold enrichment (6-mer frequency, TF over GST control) with ELK1; 1 fold enrichment (6-mer frequency, TF over GST control) in the assay with GABPA; 1.01 fold enrichment (6-mer frequency, TF over GST control) with SPI1; 1.12 fold enrichment (6-mer frequency, TF over GST control) with ELK3; 1.06 fold enrichment (6-mer frequency, TF over GST control) with SPIC; 1.06 fold enrichment (6-mer frequency, TF over GST control) in the assay with ELF4. The binding signal in the assay with ETV2 was 1.04 fold enrichment (6-mer frequency, TF over GST control); with ETV1 it was 1.02 fold enrichment (6-mer frequency, TF over GST control); in the assay with ERF, 1.08 fold enrichment (6-mer frequency, TF over GST control); with ETS2 it was 1.04 fold enrichment (6-mer frequency, TF over GST control); in the assay with ETV7 it was 1.07 fold enrichment (6-mer frequency, TF over GST control); in the assay with ELF5, 1.04 fold enrichment (6-mer frequency, TF over GST control). For the same sequence, in the assay with ETV3, the binding signal was 1.13 fold enrichment (6-mer frequency, TF over GST control).

Turning to TCAGAC, the binding signal with SPIC was 1.11 fold enrichment (6-mer frequency, TF over GST control).
